# Measured values reported in the supplement of paper PMC8728848.
# Shown is part of a subset that was picked to be rich in the strongest signals.
# B1: SBD-G4S3-Fc (protein)
# chain: MASIPSSASVQLDSYNYDGSTFSGKIYVKNIAYSKKVTVVYADGSDNWNNNGNIIAASFSGPISGSNYEYWTFSASVKGIKEFYIKYEVSGKTYYDNNNSANYQVSTGGGGSGGGGSGGGGSEFVPRDCGCKPCICTVPEVSSVFIFPPKPKDVLTITLTPKVTCVVVDISKDDPEVQFSWFVDDVEVHTAQTQPREEQFNSTFRSVSELPIMHQDWLNGKEFKCRVNSAAFPAPIEKTISKTKGRPKAPQVYTIPPPKEQMAKDKVSLTCMITDFFPEDITVEWQWNGQPAENYKNTQPIMDTDGSYFVYSKLNVQKSNWEAGNTFTCSVLHEGLHNHHTEKSLSHSPGAA
# Columns and labels:
# Assay in all cases: glycan array binding signal (z-score within array); higher = stronger binding
# Conditions in all cases: glycan notation: IUPAC condensed, linker removed
# [1] = molecular target: Gal(b1-4)GlcNAc(b1-3)Gal(b1-4)GlcNAc(b1-2)Man(a1-3)[Gal(b1-4)GlcNAc(b1-3)Gal(b1-4)GlcNAc(b1-2)Man(a1-6)]Man(b1-4)GlcNAc(b1-4)GlcNAc
# Summary of the method: (§1)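 Arrays were curated from the Consortium for Functional Glycomics database, 3228 in total, and kept only where the protein sequence was available. Binding is expressed as a within-array Z-score. This score was averaged across arrays of the same protein sequence at different concentrations or buffers and across linkers, and negative values can be read as non-binding.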
# [2] = molecular target: Gal(b1-4)GlcNAc(b1-3)Gal(b1-4)GlcNAc(b1-2)[Gal(b1-4)GlcNAc(b1-3)Gal(b1-4)GlcNAc(b1-6)]Man(a1-6)[Gal(b1-4)GlcNAc(b1-3)Gal(b1-4)GlcNAc(b1-2)Man(a1-3)]Man(b1-4)GlcNAc(b1-4)[Fuc(a1-6)]GlcNAc
# Summary of the method: as §1
# [3] = molecular target: Gal(b1-4)GlcNAc(b1-3)Gal(b1-4)GlcNAc(b1-3)Gal(b1-4)GlcNAc(b1-3)Gal(b1-4)GlcNAc(b1-3)Gal(b1-4)GlcNAc(b1-2)Man(a1-3)[Gal(b1-4)GlcNAc(b1-3)Gal(b1-4)GlcNAc(b1-3)Gal(b1-4)GlcNAc(b1-3)Gal(b1-4)GlcNAc(b1-3)Gal(b1-4)GlcNAc(b1-2)Man(a1-6)]Man(b1-4)GlcNAc(b1-4)GlcNAc
# Summary of the method: as §1
# [4] = molecular target: Gal(b1-4)GlcNAc(b1-3)[Gal(b1-4)GlcNAc(b1-6)]Gal(b1-4)GlcNAc
# Summary of the method: as §1
# Gal(b1-6)Gal = molecular target: Gal(b1-6)Gal
# Summary of the method: as §1
# Gal6P(b1-4)GlcNAc = molecular target: Gal6P(b1-4)GlcNAc
# Summary of the method: as §1
# Gal6S(b1-4)Glc = molecular target: Gal6S(b1-4)Glc
# Summary of the method: as §1
# Gal6S(b1-4)Glc6S = molecular target: Gal6S(b1-4)Glc6S
# Summary of the method: as §1
# [5] = molecular target: GalNAc(b1-3)Gal(a1-6)Gal(b1-4)Glc
# Summary of the method: as §1
# [6] = molecular target: GalNAc(b1-4)GlcNAc(b1-2)Man(a1-3)[GalNAc(b1-4)GlcNAc(b1-2)Man(a1-6)]Man(b1-4)GlcNAc(b1-4)GlcNAc
# Summary of the method: as §1
# GalNAc(b1-4)GlcNAc6S = molecular target: GalNAc(b1-4)GlcNAc6S
# Summary of the method: as §1
# [7] = molecular target: Glc(a1-4)Glc(a1-4)Glc(a1-4)Glc
# Summary of the method: as §1
# Glc(b1-6)Glc = molecular target: Glc(b1-6)Glc
# Summary of the method: as §1
# [8] = molecular target: GlcNAc(a1-4)Gal(b1-4)GlcNAc(b1-3)Gal(b1-4)GlcNAc
# Summary of the method: as §1
# [9] = molecular target: GlcNAc(b1-2)[GlcNAc(b1-6)]Man(a1-6)[GlcNAc(b1-2)Man(a1-3)]Man(b1-4)GlcNAc(b1-4)GlcNAc
# Summary of the method: as §1
# [10] = molecular target: GlcNAc(b1-3)Gal(b1-4)GlcNAc(b1-3)Gal(b1-4)GlcNAc(b1-2)Man(a1-3)[GlcNAc(b1-3)Gal(b1-4)GlcNAc(b1-3)Gal(b1-4)GlcNAc(b1-2)Man(a1-6)]Man(b1-4)GlcNAc(b1-4)GlcNAc
# Summary of the method: as §1
# [11] = molecular target: GlcNAc(b1-3)Gal(b1-4)GlcNAc(b1-3)Gal(b1-4)GlcNAc(b1-2)Man(a1-3)[GlcNAc(b1-3)Gal(b1-4)GlcNAc(b1-3)Gal(b1-4)GlcNAc(b1-2)Man(a1-6)]Man(b1-4)GlcNAc(b1-4)[Fuc(a1-6)]GlcNAc
# Summary of the method: as §1
# [12] = molecular target: GlcNAc(b1-3)Gal(b1-4)GlcNAc(b1-3)Gal(b1-4)GlcNAc(b1-3)Gal(b1-4)GlcNAc(b1-2)Man(a1-3)[GlcNAc(b1-3)Gal(b1-4)GlcNAc(b1-3)Gal(b1-4)GlcNAc(b1-3)Gal(b1-4)GlcNAc(b1-2)Man(a1-6)]Man(b1-4)GlcNAc(b1-4)[Fuc(a1-6)]GlcNAc
# Summary of the method: as §1
# [13] = molecular target: GlcNAc(b1-4)Gal(b1-4)GlcNAc
# Summary of the method: as §1
# [14] = molecular target: GlcNAc(b1-4)GlcNAc(b1-4)GlcNAc(b1-4)GlcNAc(b1-4)GlcNAc(b1-4)GlcNAc
# Summary of the method: as §1
# [15] = molecular target: GlcNAc(b1-4)[GlcNAc(b1-6)]GalNAc
# Summary of the method: as §1
# Man(a1-2)Man(a1-3)Man = molecular target: Man(a1-2)Man(a1-3)Man
# Summary of the method: as §1
# [16] = molecular target: Man(a1-2)Man(a1-3)[Man(a1-2)Man(a1-6)]Man(a1-6)[Man(a1-2)Man(a1-2)Man(a1-3)]Man(b1-4)GlcNAc(b1-4)GlcNAc
# Summary of the method: as §1
# Man(a1-6)Man = molecular target: Man(a1-6)Man
# Summary of the method: as §1
# Man(b1-4)GlcNAc = molecular target: Man(b1-4)GlcNAc
# Summary of the method: as §1
# [17] = molecular target: Neu5Ac(a2-3)Gal(b1-3)[GlcNAc(b1-6)]GalNAc
# Summary of the method: as §1
# [18] = molecular target: Neu5Ac(a2-3)Gal(b1-4)[Fuc(a1-3)]GlcNAc(b1-6)[Neu5Ac(a2-3)Gal(b1-3)]GalNAc
# Summary of the method: as §1
# Neu5Ac(a2-6)Gal = molecular target: Neu5Ac(a2-6)Gal
# Summary of the method: as §1
# [19] = molecular target: Neu5Ac(a2-6)Gal(b1-3)GlcNAc(b1-3)[Gal(b1-4)GlcNAc(b1-6)]Gal(b1-4)Glc
# Summary of the method: as §1
# [20] = molecular target: Neu5Ac(a2-6)Gal(b1-4)GlcNAc(b1-3)Gal(b1-4)GlcNAc(b1-3)Gal(b1-4)GlcNAc
# Summary of the method: as §1
binder,measurement,setting,value
B1,glycan array binding signal (z-score),[1],8.04
same,glycan array binding signal (z-score),[2],0.249
same,glycan array binding signal (z-score),[3],1.16
same,glycan array binding signal (z-score),[4],-0.023
same,glycan array binding signal (z-score),Gal(b1-6)Gal,-0.372
same,glycan array binding signal (z-score),Gal6P(b1-4)GlcNAc,-0.45
same,glycan array binding signal (z-score),Gal6S(b1-4)Glc,0.105
same,glycan array binding signal (z-score),Gal6S(b1-4)Glc6S,0.402
same,glycan array binding signal (z-score),[5],-0.468
same,glycan array binding signal (z-score),[6],-0.087
same,glycan array binding signal (z-score),GalNAc(b1-4)GlcNAc6S,-0.208
same,glycan array binding signal (z-score),[7],12.1
same,glycan array binding signal (z-score),Glc(b1-6)Glc,0.309
same,glycan array binding signal (z-score),[8],-0.415
same,glycan array binding signal (z-score),[9],-0.075
same,glycan array binding signal (z-score),[10],3.18
same,glycan array binding signal (z-score),[11],1.28
same,glycan array binding signal (z-score),[12],1.91
same,glycan array binding signal (z-score),[13],-0.117
same,glycan array binding signal (z-score),[14],-0.372
same,glycan array binding signal (z-score),[15],0.069
same,glycan array binding signal (z-score),Man(a1-2)Man(a1-3)Man,-0.16
same,glycan array binding signal (z-score),[16],-0.404
same,glycan array binding signal (z-score),Man(a1-6)Man,-0.195
same,glycan array binding signal (z-score),Man(b1-4)GlcNAc,-0.231
same,glycan array binding signal (z-score),[17],-0.317
same,glycan array binding signal (z-score),[18],-0.117
same,glycan array binding signal (z-score),Neu5Ac(a2-6)Gal,-0.041
same,glycan array binding signal (z-score),[19],-0.05
same,glycan array binding signal (z-score),[20],0.075
